# Measured values published in PubChem BioAssay (NCATS).
# Where “and” joins values, the source holds several entries; their conditions need not be identical. Equal entries are not always repeated. Inconclusive results are not listed. Where a call stands in place of a potency, no number is given. The source holds several records for some structures; these can differ, active in one and inactive in another. Calls of active or inactive are those of the source. Unless noted, calls come from the whole dose curve; as a rule, active = well fitted curve in the direction sought with a large enough effect; inconclusive = small, poorly fitted or top-dose-only effect, or another doubt; inactive = no such curve, though single readings can be large; an effect the other way counts as inactive or inconclusive.
# How the values were obtained:
# [1] = target: Calcium and integrin-binding protein 1 (Homo sapiens) (UniProt Q99828); assay: Primary qHTS for Identification of Calcium Integrin Binding Protein 1 (CIB1) Competitor (AID 1508620);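 note: GST tagged CIB1 binding a fluorescein labelled alphaIIb integrin peptide tracer; top concentration of the series differs between compounds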
# In short: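 Fluorescence polarization competition: GST-tagged CIB1 (1 uM final) preincubated with compound 15 min at room temperature, then FITC-labelled alphaIIb peptide (100 nM final) added. After 15 min at room temperature, polarization read at Ex 480/Em 540.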
# [2] = Primary qHTS for small molecule stabilizers of the endoplasmic reticulum resident proteome: Secreted ER Calcium Modulated Protein (SERCaMP) assay (AID 1508630)
# In short: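 The SH-SY5Y reporter protocol was run at 3 concentrations up to 38.3 uM (primary) or 11 concentrations (follow-up): 16 h compound, 100 nM thapsigargin for 4 h, then extracellular luciferase luminescence.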
# [3] = target: Cytochrome P450 2D6 (Homo sapiens) (UniProt P10635); assay: Cytochrome P450 family 2 subfamily D member 6 (CYP2D6) small molecule antagonists: luciferase biochemical (cell-free) qHTS assay (AID 1645840; active = well fitted curve in the direction sought with a large enough effect in the repeat runs; an effect the other way counts as inactive or inconclusive; note: nearly all actives have a fitted effect of over 55% in size; note: potency is the fitted concentration of half-maximal effect)
# In short: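 P450-Glo CYP2D6 system: proluciferin substrate converted by enzyme to luciferin, read by luminescence proportional to activity. Enzyme-substrate mix with compound 10 min at room temperature, then NADPH regeneration 1 h before detection reagent.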
# [4] = target: Cytochrome P450 2C9 (Homo sapiens) (UniProt P11712); assay: Cytochrome P450 family 2 subfamily C member 9 (CYP2C9) small molecule antagonists: luciferase biochemical (cell-free) qHTS assay (AID 1645842; active = well fitted curve in the direction sought with a large enough effect in the repeat runs; an effect the other way counts as inactive or inconclusive; note: nearly all actives have a fitted effect of over 55% in size; note: potency is the fitted concentration of half-maximal effect)
# In short: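 P450-Glo CYP2C9 system: proluciferin substrate with enzyme in mix containing 0.4% BSA, 10 min at room temperature, then NADPH regeneration solution added and incubated 1 h at 37C. Detection reagent stopped reaction; luminescence read after 20 min as RLU.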
# [5] = A High-Content qHTS Against Drug Library for the Identification of Small Molecules that Inhibit DYT1 Early Onset Primary Dystonia-Associated Cell Pathology (AID 1645839; calls by dose curve; note: series mostly up to about 46 µM)
# In short: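 Cells were seeded and left for 24 h, then dosed with compound alongside tetracycline induction of mutant EGFP-TorsinA. They were incubated for 48 h, fixed in 4% paraformaldehyde, permeabilized and imaged for mislocalization (%pathology) and cell count.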
# [6] = target: Cytochrome P450 3A4 (Homo sapiens) (UniProt P08684); assay: Cytochrome P450 family 3 subfamily A member 4 (CYP3A4) small molecule antagonists: luciferase qHTS assay (AID 1645841; active = well fitted curve in the direction sought with a large enough effect in the repeat runs; an effect the other way counts as inactive or inconclusive; note: nearly all actives have a fitted effect of over 45% in size)
# In short: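 P450-Glo CYP3A4 enzyme with proluciferin substrate preincubated 10 min with compound at room temperature, then NADPH regeneration 1 h. Luciferin detection reagent added for 20 min; luminescence recorded. Ketoconazole positive control.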
# Cytochrome P450 2C9 (Homo sapiens), sequence (P11712 whole entry, looked up): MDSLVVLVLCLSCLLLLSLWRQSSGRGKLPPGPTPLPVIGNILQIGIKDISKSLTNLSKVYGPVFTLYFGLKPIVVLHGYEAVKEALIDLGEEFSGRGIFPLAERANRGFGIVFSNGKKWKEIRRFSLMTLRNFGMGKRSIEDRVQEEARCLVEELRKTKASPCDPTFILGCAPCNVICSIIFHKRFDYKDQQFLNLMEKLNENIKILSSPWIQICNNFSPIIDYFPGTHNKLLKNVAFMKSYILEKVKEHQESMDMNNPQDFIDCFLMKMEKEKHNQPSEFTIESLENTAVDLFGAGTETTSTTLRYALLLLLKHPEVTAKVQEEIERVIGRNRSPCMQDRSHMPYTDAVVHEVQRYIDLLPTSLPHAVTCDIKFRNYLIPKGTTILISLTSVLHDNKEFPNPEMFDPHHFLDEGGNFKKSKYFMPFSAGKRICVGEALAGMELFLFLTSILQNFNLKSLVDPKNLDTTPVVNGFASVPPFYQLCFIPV
# Cytochrome P450 3A4 (Homo sapiens), sequence (P08684 whole entry, looked up): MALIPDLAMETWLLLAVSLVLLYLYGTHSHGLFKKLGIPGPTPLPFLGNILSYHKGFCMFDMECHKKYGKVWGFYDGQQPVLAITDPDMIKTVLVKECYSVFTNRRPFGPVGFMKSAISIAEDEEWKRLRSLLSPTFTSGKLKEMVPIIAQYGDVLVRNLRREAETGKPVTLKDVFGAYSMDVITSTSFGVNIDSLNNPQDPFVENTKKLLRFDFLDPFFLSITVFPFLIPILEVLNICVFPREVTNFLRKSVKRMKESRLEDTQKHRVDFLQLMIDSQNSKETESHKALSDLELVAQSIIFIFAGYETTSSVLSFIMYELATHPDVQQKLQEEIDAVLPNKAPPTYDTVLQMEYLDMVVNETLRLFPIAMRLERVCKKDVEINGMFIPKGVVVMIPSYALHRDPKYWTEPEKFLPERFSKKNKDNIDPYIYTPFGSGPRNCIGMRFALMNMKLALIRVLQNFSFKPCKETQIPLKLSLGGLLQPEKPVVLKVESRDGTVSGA
# Cytochrome P450 2D6 (Homo sapiens), sequence (P10635 whole entry, looked up): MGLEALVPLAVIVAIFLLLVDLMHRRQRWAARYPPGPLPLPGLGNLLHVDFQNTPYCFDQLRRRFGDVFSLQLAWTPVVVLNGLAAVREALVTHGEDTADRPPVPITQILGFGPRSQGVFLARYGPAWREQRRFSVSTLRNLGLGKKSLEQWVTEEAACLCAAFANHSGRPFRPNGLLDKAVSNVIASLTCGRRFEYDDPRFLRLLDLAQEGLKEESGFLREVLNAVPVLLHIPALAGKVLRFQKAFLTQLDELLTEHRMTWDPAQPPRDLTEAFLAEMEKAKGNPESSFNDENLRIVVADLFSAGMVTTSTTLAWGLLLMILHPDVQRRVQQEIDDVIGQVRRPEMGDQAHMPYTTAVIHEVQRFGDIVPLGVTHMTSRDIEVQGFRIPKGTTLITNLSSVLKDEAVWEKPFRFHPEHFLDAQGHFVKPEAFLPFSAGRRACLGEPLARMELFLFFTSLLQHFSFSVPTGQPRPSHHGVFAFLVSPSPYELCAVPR
# Calcium and integrin-binding protein 1 (Homo sapiens), sequence (Q99828 whole entry, looked up): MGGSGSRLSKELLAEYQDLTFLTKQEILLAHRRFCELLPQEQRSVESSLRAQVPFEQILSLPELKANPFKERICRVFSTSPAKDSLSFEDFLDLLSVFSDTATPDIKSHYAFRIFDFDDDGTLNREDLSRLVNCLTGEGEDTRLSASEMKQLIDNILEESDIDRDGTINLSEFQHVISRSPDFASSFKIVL
Structure (SMILES),Potency [1],Potency [2],Potency [3],Potency [4],Potency [5],outcome [6]
COc1ccc(C2(C#N)CCC(C(=O)O)CC2)cc1OC1CCCC1 (centres undefined),inactive,inactive,inactive,inactive,–,–
Cc1ccc(NC(=O)c2ccc(CN3CCN(C)CC3)cc2)cc1Nc1nccc(-c2cccnc2)n1,–,inactive,inactive,inactive and 23.9 µM (active),–,–
O=C(NOCC1CC1)c1ccc(F)c(F)c1Nc1ccc(I)cc1Cl,inactive,inactive,inactive,0.617 µM (active),–,–
CS(=O)(=O)OCCCCOS(C)(=O)=O,inactive,–,inactive,inactive,inactive,inactive
Cc1cc(C2CCCCC2)n(O)c(=O)c1,inactive,inactive,inactive,inactive,–,–
Cc1cc(=O)c2c(O)c3c(O)cc(=O)c4c3c3c(cc(O)c1c23)C(C)(C)C=4O,inactive,inactive,inactive,inactive,–,inactive
O=C(NCCO[N+](=O)[O-])c1cccnc1,inactive,–,inactive,inactive,inactive,–
CCCc1cc(=O)[nH]c(=S)[nH]1,–,inactive,inactive,inactive,inactive,–
COc1cc(C(C)=O)ccc1OCCCN1CCC(c2noc3cc(F)ccc23)CC1,inactive,inactive,5.49 µM (active),inactive,–,–
C[C@]12CCC(=O)C=C1CC[C@@H]1[C@H]2[C@@H](O)C[C@@]2(C)[C@H]1CC[C@]2(O)C(=O)CO,–,inactive,–,–,–,–
COc1c(O)cc2c(c1O)[C@@H]1O[C@H](CO)[C@@H](O)[C@H](O)[C@H]1OC2=O,inactive,–,inactive,inactive,–,–
Clc1ccc(C(Cn2ccnc2)OCc2ccsc2Cl)c(Cl)c1 (centres undefined),inactive,–,0.692 µM (active),0.0692 µM (active),–,–
Cc1nc(Nc2ncc(C(=O)Nc3c(C)cccc3Cl)s2)cc(N2CCN(CCO)CC2)n1,inactive,inactive,inactive,inactive,–,–
CN(C)c1ccc2nc3ccc(=[N+](C)C)cc-3sc2c1,–,inactive,–,–,–,–
CC(=O)NC[C@H]1CN(c2ccc(N3CCOCC3)c(F)c2)C(=O)O1,–,inactive,inactive,–,–,inactive
CCN(CC)CCOc1ccc(Cc2ccccc2)cc1,inactive,inactive,6.17 µM (active),inactive,–,–
CCOc1cc(CC(=O)N[C@@H](CC(C)C)c2ccccc2N2CCCCC2)ccc1C(=O)O,inactive,inactive,inactive,inactive,–,–
CC1Cc2ccccc2N1NC(=O)c1ccc(Cl)c(S(N)(=O)=O)c1 (centres undefined),inactive,inactive,inactive,inactive,–,–
Nc1nc(Cl)nc2c1ncn2[C@H]1C[C@H](O)[C@@H](CO)O1,inactive,inactive,inactive,–,–,–
O=c1c(O)c(-c2ccc(O)cc2O)oc2cc(O)cc(O)c12,inactive,inactive,inactive,–,–,–
Cc1cccc(CN2CCN(C(c3ccccc3)c3ccc(Cl)cc3)CC2)c1 (centres undefined),inactive,inactive,2.45 µM (active),11 µM (active),–,–
CCC(C)(Oc1ccc(C2(c3ccc(OC(C)(CC)C(=O)O)cc3)CCCCC2)cc1)C(=O)O (centres undefined),inactive,–,inactive,inactive,inactive,–
C=C(c1ccc(C(=O)O)cc1)c1cc2c(cc1C)C(C)(C)CCC2(C)C,inactive,inactive,inactive,–,–,–
CCCS(=O)c1ccc2nc(NC(=O)OC)[nH]c2c1 (centres undefined),inactive,inactive,–,inactive,–,inactive
CC1=C(C)C(=O)C(C(CCCCCC(=O)O)c2ccccc2)=C(C)C1=O (centres undefined),inactive,inactive,11 µM (active),17.4 µM (active),–,–
Cc1ccc(S(=O)(=O)NC(=O)NN2CC3CCCC3C2)cc1 (centres undefined),inactive,–,inactive,inactive,inactive,–
CN(C)[C@@H](CCOc1cccc2ccccc12)c1ccccc1,inactive,inactive,347 nM (active) and 849 nM (active),15.5 µM (active) and 21.3 µM (active),–,–
COC1=C(OC)C(=O)C(CCCCCCCCCCO)=C(C)C1=O,inactive,inactive,3.89 µM (active),7.76 µM (active),–,–
O=c1oc2cc(O)ccc2s1,inactive,inactive,inactive,inactive,–,–
CCCCCCCCOc1ccccc1C(=O)Nc1ccc(C(=O)OCC[N+](C)(CC)CC)cc1,inactive,inactive,17.4 µM (active),1.55 µM (active),–,–
